# Screening results deposited in PubChem by National Center for Advancing Translational Sciences (NCATS).
# Hits are enriched below; roughly 2.1% of the tested compounds scored in any of these assays.
# uPA generation – blocks generation of uPA at the cell surface; AID 540303; Potency, µM (top dose mostly 38.3 µM), for the others: top-dose activity change, negative = inhibition, most hits filed as inhibitors; 330,000 compounds, 0.31% hits; cell surface uPA generation assay, qHTS; active means well fitted inhibition curve with a large enough effect; inconclusive means small, poorly fitted or top-dose-only effect; inactive means no such curve, though single readings can be large or run the other way; tested in mouse RAW 264.7 cells; further: potency means the concentration at half of the fitted maximal effect; on the % scale 0 is the no-effect control and ±100 the full control effect; nearly all actives have a fitted effect of over 55% in size
# Giardia killer – kills Giardia lamblia; AID 540267; Giardia lamblia trophozoite viability; activity change, % at 7.66 µM, hits read low; 340,000 compounds, 0.15% hits; in the data active means activity change below about -80%; inconclusive means between about -30% and that limit;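 further: parasites exposed to compound for two days anaerobically before the ATP read; on the % scale 0 is the no-effect control and ±100 the full control effect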
#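 Giardia trophozoites, 100 cells per well, were exposed to compounds for 48 hrs at 37 deg C under anaerobic conditions; viability was then read as ATP content by bioluminescence after 15-30 min at room temperature.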
# Mito fusion act – blocks mitochondrial division or promotes mitochondrial fusion | S. cerevisiae fusion-defective mutant growth rescue, CellTiterGlo 48 h | 320,000 compounds, 0.23% hits | AID 485298 | Potency, µM (highest dose often 46.1 µM), for inactives: top-dose growth rescue (activation), hits mostly activators; further: potency means the concentration at half of the fitted maximal effect; % of control where 0% means no effect; nearly all actives have a fitted effect of over 45% in size
#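 Compounds are tested for their ability to restore growth of mitochondrial fusion-defective yeast strains at non-permissive 37C in YPEG medium over 48 hours. Viability is quantified by luciferase luminescence.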
# B2AR arrestin – agonists driving beta-arrestin recruitment to human beta2-adrenergic receptor; P07550; beta-arrestin recruitment to beta2AR, cell-based reporter; Potency, µM (titrated, usually from 46.1 µM), for the others: top-dose activation, most hits filed as activators; 330,000 compounds, 0.02% hits; AID 492947;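 further: potency means the concentration at half of the fitted maximal effect; 0% = DMSO controls and full agonism = EC100 isoproterenol or metaproterenol; nearly all actives have a fitted effect of over 65% in size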
# Target sequence (P07550 whole entry, looked up): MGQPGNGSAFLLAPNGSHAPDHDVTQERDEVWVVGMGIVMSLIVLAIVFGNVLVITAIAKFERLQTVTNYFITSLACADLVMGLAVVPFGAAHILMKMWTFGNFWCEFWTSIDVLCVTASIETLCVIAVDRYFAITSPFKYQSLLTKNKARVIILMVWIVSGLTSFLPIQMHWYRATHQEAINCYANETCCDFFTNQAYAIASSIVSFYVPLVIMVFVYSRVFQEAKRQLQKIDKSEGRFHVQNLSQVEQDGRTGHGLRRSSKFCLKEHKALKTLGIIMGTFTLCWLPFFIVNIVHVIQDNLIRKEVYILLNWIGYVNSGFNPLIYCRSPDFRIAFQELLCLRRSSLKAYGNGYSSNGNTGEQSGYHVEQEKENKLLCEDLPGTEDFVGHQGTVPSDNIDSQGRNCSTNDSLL
# p53 reactivation – re-activators of mutant p53 | H1299 p53-A138V BP100-luciferase reporter, luminescence, 24 h | Potency, µM (highest dose often 92.2 µM), without a hit: at the highest dose activity change, positive = activation, usual class: activators | 320,000 compounds, 0.063% hits | AID 504706; further: potency means the concentration at half of the fitted maximal effect; % of control where 0% means no effect; nearly all actives have a fitted effect of over 45% in size
#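 H1299 (p53-null), stable ts p53-A138V + BP100-Luc; 1000 cells/well, Opti-MEM/10% FBS; cpd 4 pt, 1:5; 24 h, 37 deg C, 5% CO2; detection reagent 10 min RT; luminescence.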
# ClpP mod – qHTS Assay for Activators of ClpP; ATP-dependent Clp protease proteolytic subunit (Bacillus subtilis (strain 168)), P80244; purified B. subtilis ClpP, FRET peptide cleavage, 20 min; Potency, µM (doses to about 57.5 µM), inactives show top-dose activity change, negative = active; 340,000 compounds, 1.9% hits; AID 651965, 2013; active means well fitted falling curve with a large enough effect; inconclusive means small, poorly fitted or top-dose-only effect; inactive means no such curve, though single readings can be large or run the other way; further: potency means the concentration at half of the fitted maximal effect; the source files actives as falling curves though it sought activators and does not explain the sign; nearly all actives have a fitted effect of over 65% in size
#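 ClpP 10 microg/mL final, pH 8 Tris/KCl buffer with BSA, glycerol, Tween-20; compound pinned in; FRET-FV substrate; RT 20 min; Ex320/Em430; ΔFRET vs ADEP 5.8 microM, DMSO, no enzyme.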
# * = called active by the depositor; ? = inconclusive; nt = no result shown. Unless noted, the call rests on the fitted dose curve; in most records, active means well fitted curve in the direction sought with a large enough effect; inconclusive means small, poorly fitted or top-dose-only effect, or another doubt; inactive means no such curve, though single readings can be large; an effect the other way counts as inactive or inconclusive.
SMILES,uPA generation,Giardia killer,Mito fusion act,B2AR arrestin,p53 reactivation,ClpP mod
CCC(C)(C)n1nnnc1C(c1cccs1)N1CC=C(c2ccc(F)cc2)CC1 (configuration not stated),1.7%,-3.1,10µM*,-0.2%,-0.6%,-24.4%
O=[N+]([O-])c1ccc(Cl)c([N+](=O)[O-])c1,1.26µM*,-29.4,-18.5%,0.0%,-17.7%,-2.5%
O=[N+]([O-])c1ccc(-c2ccccc2)c([As](=O)(O)O)c1,3.5%,-81.9*,24.4%,7.2%,-6.8%,-1.7%
ClCCN(CCCl)/C(=C\c1ccccc1)c1ccnc2ccccc12,nt,nt,nt,nt,nt,-0.3%
O=C1C=CCC(/C=C/c2ccccc2)O1 (configuration not stated),1µM*,4.4,-10.8%,-0.8%,-20.0%,-0.2%
CC1CN(c2ccc([N+](=O)[O-])c3cccnc23)CC(C)N1 (configuration not stated),0.7%,-86.5*,-1.2%,0.5%,-14.6%,1.4%
OC[C@H]1OC(O)C[C@@H](O)[C@@H]1O (some centres not stated),12.1%,4.9,-37.5%,-0.1%,-2.7%,0.3%
Cc1nc2c(=O)n(C)c(=O)nc-2n(C)n1,-7.8%,-107.3*,-24.5%,0.2%,-43.5%,1.1%
COc1cc(OC)cc(-c2sc3ccc(OC)cc3c2-c2ccc(OCCN3CCOCC3)cc2)c1,9.9%,-4.0,nt,-0.1%,-5.1%,8.91µM*
CCN1C[C@]2(COC(=O)c3ccccc3N)CC[C@H](OC)C34[C@@H]5C[C@H]6[C@H](OC)[C@@H]5[C@](O)(C[C@@H]6OC)[C@@](O)([C@H]13)[C@@H](OC)[C@@H]42,4.0%,-20.7,-1.7%,-0.8%,-2.0%,3.7%
CNC(=O)O/N=C/C(C)(C)S(C)=O (configuration not stated),nt,nt,nt,nt,nt,0.8%
CC(C)N(C(=O)CCl)c1ccccc1,6.31µM*,1.8,nt,nt,nt,-0.9%
CCOC(=O)c1c(N)n(Cc2ccc(OC)cc2)c2nc3ccccc3nc12,nt,nt,2.8%,-0.4%,-0.7%,nt
COCCCNC(=O)c1c(N)n(Cc2ccco2)c2nc3ccccc3nc12,9.5%,-2.8,7.2%,-0.4%,-1.6%,4.3%
COC(=O)C12CCc3c(ccc4cc(OC)ccc34)C1=CC(=O)C2 (configuration not stated),2.0%,8.7,nt,nt,nt,28.2µM*
Cc1ncc([N+](=O)[O-])n1CCOc1nonc1N,11.0%,-86.5*,3.2%,-0.1%,-7.5%,-0.2%
C[C@H]1O[C@@H](O[C@H]2[C@@H](O)C[C@@H](O[C@H]3[C@@H](O)C[C@H](O[C@H]4CC[C@@]5(C)[C@H](CC[C@@H]6[C@@H]5CC[C@]5(C)[C@@H](C7=CC(=O)OC7)CC[C@]65O)C4)O[C@@H]3C)O[C@@H]2C)C[C@H](O)[C@@H]1O,nt,nt,nt,nt,nt,0.6%
COc1ccc(C(=O)CN2CCOCC2)cc1,nt,nt,nt,nt,nt,-3.3%
NC(CP(=O)(O)O)C(=O)O (configuration not stated),nt,nt,10.9%,nt,nt,nt
CCCOC(=O)COc1cc(C)cc2oc(=O)c3c(c12)CCC3,-3.8%,6.6,11.5%,-0.4%,-2.1%,25.1µM*
O=C(c1cc(-c2cccc(Cl)c2)on1)N1CCOCC1,-1.4%,-4.7,3.0%,-0.1%,?,nt
Cc1ccc2c(c1)CC1(CN2C)C(=O)NC(=O)N(CCC2=CCCCC2)C1=O (configuration not stated),3.4%,15.1,-7.0%,-0.5%,-3.2%,15.8µM*
Cc1cc(O)c2c(c1)C(=O)c1cc(O)cc(O)c1C2=O,-0.2%,57.1,2.59µM*,nt,nt,-2.2%
O=P(O)(O)c1ccccc1OCCOCCOCCOCCOc1ccccc1P(=O)(O)O,4.5%,-6.2,-6.1%,0.2%,?,-2.7%
COc1cc([C@@H]2c3cc4c(cc3C[C@H]3COC(=O)[C@@H]32)OCO4)cc(OC)c1O,nt,1.9,nt,nt,nt,-1.5%
Nc1ccc(C2(c3ccc(N)cc3)c3ccccc3-c3ccccc32)cc1,3.7%,10.1,25.1µM*,0.2%,-3.4%,nt
CCCC1COC(Cn2cncn2)(c2ccc(Cl)cc2Cl)O1 (configuration not stated),3.0%,-6.6,?,0.1%,-7.1%,-2.9%
